Common to all, as to assay: PBM binding z-score (relative to random genomic background probes); higher = stronger binding; sequences stand for … in GC…GCGATTGACAGCGTAGAATGAAGG
Assay [1] deals with FXR:RXRa (NR concentration 270 nM, RXRa partner concentration 90 nM). The method, boiled down:
(§1)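 Custom Agilent 4×180K protein-binding microarrays carried double-stranded probes, each with a 34-nt variable region. These regions held direct-repeat seeds, single-nucleotide variants, half-site ablations and random human genomic background sequences. Ligand-free nuclear receptor dimers were incubated on the arrays for 1 h, antibodies against each partner (one per run) detected binding, and scanned fluorescence was regression-normalized. Binding z-scores take the random background probes as reference.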

Assay [2] has as its system LXRa:RXRa (NR concentration 270 nM, RXRa partner concentration 90 nM). The method, boiled down: as §1
Assay [3] concerns LXRa homodimer (NR concentration 270 nM). Summed up: as §1
The subject of assay [4] is LXRb:RXRa (NR concentration 270 nM, RXRa partner concentration 90 nM). Summed up:
as §1

The subject of assay [5] is LXRb homodimer (NR concentration 270 nM). Summed up:
as §1

The test system of assay [6] is PPARa:RXRa (NR concentration 270 nM, RXRa partner concentration 90 nM). The method, boiled down:
as §1

The test system of assay [7] is PPARg:RXRa (NR concentration 180 nM, RXRa partner concentration 90 nM). The method, boiled down: as §1
Assay [8] concerns PPARg:RXRa 270nM:90nM, anti-RXR (NR concentration 270 nM, RXRa partner concentration 90 nM). Summed up: as §1
Assay [9] concerns PPARg:RXRa 30nM:10nM, anti-RXR (NR concentration 30 nM, RXRa partner concentration 10 nM). Summed up:
as §1

Assay [10] concerns PPARg:RXRa 90nM:30nM, anti-RXR (NR concentration 90 nM, RXRa partner concentration 30 nM). The method, boiled down: as §1
Assay [11] concerns PPARg:RXRa DBDmut IVT, anti-RXR (DBD mutation: RXRa K156A/R161A, NR concentration 270 nM, RXRa partner concentration 90 nM). Summed up: as §1
Assay [12] concerns PPARg:RXRa IVT, anti-PPARg (NR concentration 270 nM, RXRa partner concentration 90 nM). The method, boiled down: as §1
The subject of assay [13] is PPARg DBDmut:RXRa IVT, anti-PPARg (DBD mutation: PPARg1 K132A/R137A, NR concentration 270 nM, RXRa partner concentration 90 nM). The method, boiled down:
as §1

Assay [14] concerns PPARg DBDmut IVT, anti-PPARg (DBD mutation: PPARg1 K132A/R137A, NR concentration 270 nM). Summed up: as §1
Assay [15] has as its system PPARg homodimer (NR concentration 180 nM). The method, boiled down: as §1
The subject of assay [16] is PXR:RXRa (NR concentration 270 nM, RXRa partner concentration 90 nM). The method, boiled down:
as §1

Assay [17] concerns PXR homodimer (NR concentration 270 nM). Summed up:
as §1

The subject of assay [18] is RARa:RXR (NR concentration 270 nM, RXRa partner concentration 90 nM). Summed up:
as §1

The subject of assay [19] is RARa homodimer (NR concentration 270 nM). Summed up: as §1
The subject of assay [20] is RARb:RXRa (NR concentration 270 nM, RXRa partner concentration 90 nM). Summed up:
as §1

As to ATCTCTAGGTAAAAGTTCTGTGAATCCCGAGGAT, the PBM binding z-score in assay [1] was 0.0905; in [2], 0.216; in assay [3], 0.111; in assay [4], -0.143; in assay [5] it was 0.463; in [6], 1.52. The PBM binding z-score in assay [7] was determined as 2.62; in assay [8], 3.93; in assay [9], 2.04; in [10] it was 4.05; in [11], 2.32; in [12] it was 1.91. In addition, the PBM binding z-score is 1.22 in assay [13]; 1.71 in assay [14]; 1.06 in assay [15]; 0.0852 in assay [16]; 0.034 in [17]; -0.0223 in assay [18]. Also, the figures for the PBM binding z-score in assay [19] and in [20] were 0.566 and 0.232, respectively.

As for TCACATAGGTAATACAGGTGAAAGTCGGCATCTA, the PBM binding z-score amounted to 0.672 in assay [1]; 0.976 in assay [2]; 0.424 in assay [3]; 0.83 in assay [4]; 0.142 in assay [5]; 1.66 in [6]. Also, the PBM binding z-score was 1.04 in assay [7]; 2.47 in assay [8]; 3.63 in assay [9]; 3.03 in assay [10]; 2.54 in assay [11]; 1.8 in assay [12]. Besides, the PBM binding z-score in assay [13] came out at 1.44; in assay [14] it was 0.888; in assay [15], 0.824; in assay [16], 0.746; in [17] it was 0.212; in assay [18], 1.26. Further, the PBM binding z-score is 0.821 in assay [19] and 0.68 in assay [20].

Regarding AGTCAAACTTCACTAGGTAACGTAAGATTCAGCT, the PBM binding z-score is -0.0326 in assay [1]; -0.0348 in assay [2]; -0.0758 in assay [3]; 0.0812 in assay [4]; 0.248 in [5]; 0.271 in [6]. In addition, the PBM binding z-score was found to be 0.504 in assay [7]; 0.268 in assay [8]; 0.187 in assay [9]; 0.101 in [10]; 1.97 in [11]; 2.66 in assay [12]. The PBM binding z-score in assay [13] was 0.854; in [14] it was 1.24; in [15] it was 0.579; in assay [16], -0.238; in assay [17] it was 0.241; in assay [18], -0.00905. Also, the PBM binding z-score in assay [19] is -0.136; in assay [20] it was 0.174.

Regarding AGAATGAGGTTATTAAGATCAAGGAATTGCGGTC, the PBM binding z-score was determined as 1.4 in [1]; 1.67 in assay [2]; 0.35 in [3]; 1.5 in assay [4]; 0.176 in assay [5]; 2.85 in assay [6]. Further, the PBM binding z-score came to 1.82 in assay [7]; 2.2 in [8]; 0.602 in assay [9]; 1.6 in assay [10]; 2.9 in assay [11]; 2.73 in [12]. Also, the PBM binding z-score in assay [13] turned out to be 1.27; in assay [14] it was 0.466; in assay [15] it was 0.735; in assay [16], 1.37; in [17] it was 0.527; in [18], 1.58. The PBM binding z-score in assay [19] was 1.15; in assay [20], 1.45.

In the case of AGAATGAGGTTCTACGTAGATCAGGGAAGAAAGT, the PBM binding z-score in assay [1] was -0.522; in [2] it was -0.707; in assay [3], -0.69; in assay [4], -0.345; in assay [5] it was -0.624; in assay [6], -0.336. Also, the PBM binding z-score in [7] is 0.146; in [8], -0.165; in assay [9], -0.125; in assay [10] it was -0.13; in assay [11] it was 0.0808; in [12], 0.054. Besides, the PBM binding z-score is 0.621 in assay [13]; 0.606 in assay [14]; -0.411 in assay [15]; -0.126 in assay [16]; 0.193 in assay [17]; -0.0619 in assay [18]. Also, the PBM binding z-score is -0.303 in assay [19] and -0.407 in assay [20].

For TGAATGAGGTTAAAGATAAGGGAACGTGGCGTCG, the PBM binding z-score in assay [1] came to 2.65; in assay [2], 2.28; in [3], 0.104; in [4], 1.5; in [5] it was 0.393; in assay [6] it was 3.54. Further, the PBM binding z-score came to 2.88 in [7]; 3.98 in assay [8]; 1.97 in assay [9]; 3.5 in assay [10]; 2.35 in assay [11]; 2.62 in assay [12]. In addition, the PBM binding z-score in assay [13] is 1.71; in [14], 0.597; in assay [15], 0.427; in [16], 1.37; in assay [17], 0.106; in [18], 2.09. Further, the PBM binding z-score is -0.181 in assay [19] and 2.04 in assay [20].

Values taken from the supplement of paper PMC6555819.
